Reference: PubChem BioAssay (NCATS)
Results filed as inconclusive are left out. Calls of active or inactive are those of the source. The call rests on the fitted dose curve; in most records, active means well fitted inhibition curve with a large enough effect; inconclusive means small, poorly fitted or top-dose-only effect; inactive means flat fitted curve, though single readings scatter.

Tested on: not listed separately
Test: qHTS profiling for inhibitors of Plasmodium falciparum proliferation (AID 504749); further: nearly all actives have a fitted effect of over 60% in size;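 on activity, negative = inhibition: 0% = DMSO vehicle and full inhibition = artemisinin control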
Conditions: P. falciparum in erythrocytes, SYBR Green DNA, 72 h; at 28.7 µM (top of the series); parasite line B
In short: (§1)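 Parasite proliferation within erythrocytes, 72 h exposure. Endpoint: SYBR Green I fluorescence after overnight lysis at room temperature. Controls: 0.29 uM artemisinin, DMSO.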
Potency means the concentration at half of the fitted maximal effect.

Compound	activity, negative = inhibition
CCOCCn1c(N2CCCN(C)CC2)nc2ccccc21	8.28% (inactive)
NS(=O)(=O)Cc1noc2ccccc12	4.66% (inactive)
CCCCC(CC)COC(=O)/C=C/c1ccc(OC)cc1 (configuration not stated)	11.8% (inactive)
O=c1[nH]c(=O)n([C@H]2C[C@H](O)[C@@H](CO)O2)cc1F	-0.681% (inactive)
C/C=C/c1ccc(O)c(OC)c1	-10.3% (inactive)
OC1C(O)C(O)C(O)C(O)C1O (configuration not stated)	14.4% (inactive)
COc1ccc(CN(CCN(C)C)c2ncccn2)cc1	5.48% (inactive)
NC(=O)C1(N2CCCCC2)CCN(CCCC(=O)c2ccc(F)cc2)CC1	10.8% (inactive)
CC(=O)OCC(=O)[C@H]1CC[C@H]2[C@@H]3CCC4=CC(=O)CC[C@]4(C)[C@H]3CC[C@]12C	-3.83% (inactive)
C[C@@H](O)[C@H]1C(=O)N2C(C(=O)O)=C(S[C@@H]3CN[C@H](CNS(N)(=O)=O)C3)[C@H](C)[C@H]12	3.74% (inactive)
CC(=O)O[C@H]1C[C@@H]2CC[C@@H]3[C@H](CC[C@@]4(C)[C@H]3C[C@H]([N+]3(C)CCCCC3)[C@@H]4OC(C)=O)[C@@]2(C)C[C@@H]1N1CCCCC1	-19.6% (inactive)
CC(=O)Nc1ccc(CC(=O)O)cc1	11.5% (inactive)
O=C(Nc1ccc([N+](=O)[O-])cc1)Nc1ccc([N+](=O)[O-])cc1	-6.66% (inactive)
CC(C)Cc1ccc(CC(=O)O)cc1	6.05% (inactive)
C#C[C@]1(O)CC[C@H]2[C@@H]3CCC4=CC(=O)CC[C@@H]4[C@H]3CC[C@@]21CC	-6.83% (inactive)
C=CCN1CCc2nc(N)sc2CC1	2.41% (inactive)
Cc1ccccc1OCC(O)CO (configuration not stated)	2.74% (inactive)
CCN(CC)CCOc1ccccc1C(=O)CCc1ccccc1	-13.2% (inactive)
CN(Cc1ccc(C(C)(C)C)cc1)Cc1cccc2ccccc12	-26.9% (inactive)
O=C(Oc1cccc2cccnc12)c1ccccc1	-15.2% (inactive)
CCCCCCCCCCCCSCCOCCO	14.6% (inactive)
CCN(CC)CCOC(=O)C1(c2ccccc2)CCCC1	-32% (inactive)
CCCCC(CC)COC(=O)c1ccc(N(C)C)cc1 (configuration not stated)	-4.81% (inactive)
CN1CCN(C2=Nc3ccccc3Sc3ccc(Cl)cc32)CC1	-25.1% (inactive)
CN(C)CCN1C(=O)c2ccccc2N(C)c2ccccc21	8.88% (inactive)
C#C[C@]1(OC(C)=O)CC[C@H]2[C@@H]3CCC4=C/C(=N/O)CC[C@@H]4[C@H]3CC[C@@]21CC	-15.6% (inactive)

Same assay, conditions: P. falciparum in erythrocytes, SYBR Green DNA, 72 h; parasite line A

Compound	Potency
O[C@@H](c1cc(C(F)(F)F)nc2c(C(F)(F)F)cccc12)[C@H]1CCCCN1	0.0316 µM (active)
C[N+]1(CC2COC(c3ccccc3)(C3CCCCC3)O2)CCCCC1 (configuration not stated)	2.82 µM (active)
O=C(Nc1cccc(C2=NCCN2)c1)Nc1cccc(C2=NCCN2)c1	8.91 µM (active)
COc1ccc(C(Cl)=C(c2ccc(OC)cc2)c2ccc(OC)cc2)cc1	3.98 µM (active)

Same assay, conditions: P. falciparum in erythrocytes, SYBR Green DNA, 72 h; parasite line B

Compound	Potency
O[C@@H](c1cc(C(F)(F)F)nc2c(C(F)(F)F)cccc12)[C@H]1CCCCN1	0.0126 µM (active)
C[N+]1(CC2COC(c3ccccc3)(C3CCCCC3)O2)CCCCC1 (configuration not stated)	4.47 µM (active)
O=C(Nc1cccc(C2=NCCN2)c1)Nc1cccc(C2=NCCN2)c1	11.2 µM (active)
COc1ccc(C(Cl)=C(c2ccc(OC)cc2)c2ccc(OC)cc2)cc1	3.98 µM (active)

Tested on: 3D7
Test: as above
Conditions: P. falciparum in erythrocytes, SYBR Green DNA, 72 h; series mostly up to 28.7 µM
In short: as §1

Compound	Potency
CCOCCn1c(N2CCCN(C)CC2)nc2ccccc21	inactive
NS(=O)(=O)Cc1noc2ccccc12	inactive
CCCCC(CC)COC(=O)/C=C/c1ccc(OC)cc1 (configuration not stated)	inactive
O=c1[nH]c(=O)n([C@H]2C[C@H](O)[C@@H](CO)O2)cc1F	inactive
O[C@@H](c1cc(C(F)(F)F)nc2c(C(F)(F)F)cccc12)[C@H]1CCCCN1	0.0355 µM (active)
CCOC(=O)Nc1ccc2c(c1)N(C(=O)CCN1CCOCC1)c1ccccc1S2	inactive
C/C=C/c1ccc(O)c(OC)c1	inactive
CCCCc1cc2ccccc2c(OCCN(C)C)n1	inactive
OC1C(O)C(O)C(O)C(O)C1O (configuration not stated)	inactive
COc1ccc(CN(CCN(C)C)c2ncccn2)cc1	inactive
NC(=O)C1(N2CCCCC2)CCN(CCCC(=O)c2ccc(F)cc2)CC1	inactive
CC(=O)OCC(=O)[C@H]1CC[C@H]2[C@@H]3CCC4=CC(=O)CC[C@]4(C)[C@H]3CC[C@]12C	inactive
CN1CCC(OC(c2ccccc2)c2ccccc2)CC1	inactive
C[N+]1(CC2COC(c3ccccc3)(C3CCCCC3)O2)CCCCC1 (configuration not stated)	7.08 µM (active)
C[C@@H](O)[C@H]1C(=O)N2C(C(=O)O)=C(S[C@@H]3CN[C@H](CNS(N)(=O)=O)C3)[C@H](C)[C@H]12	inactive
CC(=O)O[C@H]1C[C@@H]2CC[C@@H]3[C@H](CC[C@@]4(C)[C@H]3C[C@H]([N+]3(C)CCCCC3)[C@@H]4OC(C)=O)[C@@]2(C)C[C@@H]1N1CCCCC1	inactive
CC(=O)Nc1ccc(CC(=O)O)cc1	inactive

Compound	Potency
O=C(Nc1ccc([N+](=O)[O-])cc1)Nc1ccc([N+](=O)[O-])cc1	7.08 µM (active)
CC(C)Cc1ccc(CC(=O)O)cc1	inactive
O=C(Nc1cccc(C2=NCCN2)c1)Nc1cccc(C2=NCCN2)c1	10 µM (active)
C#C[C@]1(O)CC[C@H]2[C@@H]3CCC4=CC(=O)CC[C@@H]4[C@H]3CC[C@@]21CC	inactive
C=CCN1CCc2nc(N)sc2CC1	inactive
Cc1ccccc1OCC(O)CO (configuration not stated)	inactive
CCN(CC)CCOc1ccccc1C(=O)CCc1ccccc1	inactive
CN(Cc1ccc(C(C)(C)C)cc1)Cc1cccc2ccccc12	inactive
O=C(Oc1cccc2cccnc12)c1ccccc1	inactive
NS(=O)(=O)c1cc(C(=O)O)cc(N2CCCC2)c1Oc1ccccc1	inactive
CCCCCCCCCCCCSCCOCCO	inactive
CCCCC(CC)COC(=O)c1ccc(N(C)C)cc1 (configuration not stated)	inactive
CCCCNc1ccc(C(=O)OCCOCCOCCOCCOCCOCCOCCOCCOCCOC)cc1	inactive
CN(C)CCN1C(=O)c2ccccc2N(C)c2ccccc21	inactive
C#C[C@]1(OC(C)=O)CC[C@H]2[C@@H]3CCC4=C/C(=N/O)CC[C@@H]4[C@H]3CC[C@@]21CC	inactive
CC[C@H](c1ccc(O)cc1)[C@@H](CC)c1ccc(O)cc1	inactive
